Assay results published in PubChem BioAssay (Tox21).
Inconclusive results are not listed. Activity calls are given as the source filed them. Unless noted, calls come from the whole dose curve; as a rule, active = well fitted curve in the direction sought with a large enough effect in the repeat runs; inconclusive = weak or mixed curves; inactive = no such curve, though single readings can be large; an effect the other way counts as inactive or inconclusive.

Key:
[1] = qHTS assay to identify small molecule agonists of the vitamin D receptor (VDR) signaling pathway - cell viability counter screen (AID 743224); note: series mostly up to about 63 µM; % is set by controls: 0 for no effect and ±100 for the full control effect; nearly all actives have a fitted effect of over 50% in size
Summary of the method: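 VDR-bla cells, 4 h after plating, exposed to compounds for 16 h at 37C; viability then read in the same wells as CellTiter-Glo luminescence after 30 min at room temperature, following the bla FRET read.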

[2] = qHTS assay to identify small molecule antagonists of the vitamin D receptor (VDR) signaling pathway - cell viability counter screen (AID 743225); note: % is set by controls: 0 for no effect and ±100 for the full control effect; nearly all actives have a fitted effect of over 50% in size
Summary of the method: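 Read-out: CellTiter-Glo luminescence measured 30 min after reagent addition at room temperature. Cells were VDR-bla HEK 293T exposed 16 h at 37C, 5% CO2, to compound with 3 nM final calcitriol agonist.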

[3] = qHTS assay to identify small molecule agonists of the NFkB signaling pathway - cell viability counter screen (AID 1159515; calls by dose curve; note: series mostly up to about 61 µM; % is set by controls: 0 for no effect and ±100 for the full control effect; nearly all actives have a fitted effect of over 55% in size)
Summary of the method: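 NFkB-bla ME-180 cells, 2,000/well, plated overnight at 37 C; compound added for 5 hr at 37 C. Viability read in the same wells as the bla reporter, by CellTiter-Glo luminescence after 30 min at room temperature.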

[4] = qHTS assay to identify small molecule agonists of the endoplasmic reticulum stress response signaling pathway (AID 1159516; active = well fitted activation curve with a large enough effect in the signal ratio in the repeat runs, not every such curve was filed as active; the % refers to the signal ratio; note: potency is the fitted concentration of half-maximal effect; for activation: % is set by controls: 0 for no effect and ±100 for the full control effect)
Summary of the method: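 CellSensor ESRE-bla HeLa cells, 1,500 per well, plated overnight, then exposed to compounds for 5 hr at 37 C. Beta-lactamase reporter read with LiveBLAzer B/G FRET substrate after 2 hr at room temperature, 405 nm excitation, 460 and 530 nm emission.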

[5] = qHTS assay to identify small molecule agonists of the endoplasmic reticulum stress response signaling pathway - cell viability counter screen (AID 1159517; calls by dose curve;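 note: HeLa cells carrying an ER stress response element beta-lactamase reporter; series mostly up to about 61 µM; % is set by controls: 0 for no effect and ±100 for the full control effect; nearly all actives have a fitted effect of over 50% in size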)
Summary of the method: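 HeLa cells carrying an ESRE-driven beta-lactamase reporter receive compound for 5 hr at 37 C. Cell viability is then gauged with CellTiter-Glo by luminescence, 30 min at room temperature.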

[6] = qHTS assay to identify small molecule antagonists of the retinoid-related orphan receptor gamma (ROR-gamma) signaling pathway - cell viability counter screen (AID 1159520); note: % is set by controls: 0 for no effect and ±100 for the full control effect; nearly all actives have a fitted effect of over 50% in size
Summary of the method: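 Cytotoxicity was read from cellular ATP (CellTiter-Glo luminescence) after 16 hr at 37 C with 1 uM doxycycline induction. The inducer was added 2 hr after compound transfer to Tet-on ROR gamma CHO cells.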

[7] = qHTS assay to identify small molecule agonists of the AP-1 signaling pathway - cell viability counter screen (AID 1159525; calls by dose curve; note: nearly all actives have a fitted effect of over 55% in size)
Summary of the method: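 Luminescent ATP readout (Cell Titer Glo, 30 min RT), normalised to DMSO and tetra n-octyl ammonium bromide controls. Cells were ME-180 AP-1-bla in 0.5% dialyzed FBS Opti-MEM, with a 5 h, 37 °C compound exposure.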

[8] = qHTS assay to identify small molecule agonists of the AP-1 signaling pathway (AID 1159526; calls by dose curve; note: potency is the fitted concentration of half-maximal effect; for activation: % is set by controls: 0 for no effect and ±100 for the full control effect)
[9] = molecular target: Retinoic acid receptor RXR-alpha (Homo sapiens) (UniProt P19793); assay: qHTS assay to identify small molecule agonists of the RXR signaling pathway (AID 1159527; calls by dose curve; note: nearly all actives have a fitted effect of over 35% in size; note: potency is the fitted concentration of half-maximal effect; for activation: % is set by controls: 0 for no effect and ±100 for the full control effect)
Summary of the method: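 Read-out: beta-lactamase FRET ratio (405 nm excitation, 460 and 530 nm emission) after 2 hr substrate loading at room temperature. Cells were RXR-alpha-UAS-bla HEK 293T treated with compounds for 16 hr in 2% charcoal-stripped FBS medium.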

[10] = qHTS assay to identify small molecule agonists of the RXR signaling pathway - cell viability counter screen (AID 1159529); note: nearly all actives have a fitted effect of over 50% in size; note: potency is the fitted concentration of half-maximal effect
Summary of the method: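 HEK 293T RXRa-bla cells, 2% CS-FBS; 5 h settle; cpd 16 h 37 C, 5% CO2; CellTiter-Glo 30 min RT, luminescence. Tetraoctyl ammonium bromide as positive control.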

[11] = qHTS assay to identify small molecule antagonists of the retinoid acid receptor (RAR) signaling pathway - cell viability counter screen (AID 1159551); note: % is set by controls: 0 for no effect and ±100 for the full control effect; nearly all actives have a fitted effect of over 35% in size
Summary of the method: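 C3RL4 RARE-luciferase cells, 1,000/well, incubated overnight, then dosed with compound plus 1 uM retinol (final). After 6 hr at 37 C, viability read by CellTiter-Glo ATP luminescence following 30 min at room temperature.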

[12] = qHTS assay to identify small molecule agonists of the retinoic acid receptor (RAR) signaling pathway (AID 1159553); note: % is set by controls: 0 for no effect and ±100 for the full control effect
Summary of the method: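 C3RL4 RARE-luciferase cells were seeded at 1,000/well and grown overnight at 37 C, then exposed to compounds for 6 hr at 37 C, 5% CO2. Luciferase reagent was added and luminescence was read after 30 min at room temperature.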

[13] = qHTS assay to identify small molecule antagonists of the retinoic acid receptor (RAR) signaling pathway (AID 1159552)
Summary of the method: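 Cells of the C3RL4 line were seeded, incubated overnight, then dosed with compounds in DMSO followed immediately by retinol (1 uM final). Six hours later luciferase detection reagent went in; signal was measured after 30 min at RT.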

Retinoic acid receptor RXR-alpha (Homo sapiens), sequence (P19793 whole entry, looked up): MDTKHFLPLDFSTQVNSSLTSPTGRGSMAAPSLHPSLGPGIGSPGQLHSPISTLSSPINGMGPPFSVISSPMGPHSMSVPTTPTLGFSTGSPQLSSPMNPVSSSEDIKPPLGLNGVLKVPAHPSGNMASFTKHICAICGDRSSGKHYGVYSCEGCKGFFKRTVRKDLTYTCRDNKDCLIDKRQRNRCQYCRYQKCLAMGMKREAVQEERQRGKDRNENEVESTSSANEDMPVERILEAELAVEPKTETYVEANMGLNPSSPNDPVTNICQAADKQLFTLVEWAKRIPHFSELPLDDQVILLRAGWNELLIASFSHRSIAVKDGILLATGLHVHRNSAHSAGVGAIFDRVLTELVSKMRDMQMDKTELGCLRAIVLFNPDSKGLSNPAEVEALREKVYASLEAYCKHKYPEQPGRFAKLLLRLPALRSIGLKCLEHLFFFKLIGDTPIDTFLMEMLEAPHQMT

O=C1OC(CN2CCOCC2)CN1/N=C/c1ccc([N+](=O)[O-])o1 (centres undefined)
inactive: Potency [1] | Potency [2] | Potency [3] | Potency [4] | Potency [5] | Potency [6] | Potency [7] | Potency [8] | Potency [9] | Potency [10] | Potency [11] | Potency [12]

Nc1ccc([N+](=O)[O-])c(C(F)(F)F)c1
inactive: Potency [1] | Potency [2] | Potency [3] | Potency [4] | Potency [5] | Potency [6] | Potency [7] | Potency [8] | Potency [9] | Potency [10] | Potency [11] | Potency [13] | Potency [12]

C/C=C/C=C/CO
inactive: Potency [1] | Potency [2] | Potency [3] | Potency [4] | Potency [5] | Potency [6] | Potency [7] | Potency [8] | Potency [9] | Potency [10] | Potency [11]

CCCCOC(=O)CCCCCCCC(=O)OCCCC
inactive: Potency [1] | Potency [2] | Potency [3] | Potency [4] | Potency [5] | Potency [6] | Potency [7] | Potency [8] | Potency [9] | Potency [10] | Potency [11] | Potency [13] | Potency [12]

O=C(O)CC(=O)C(=O)O
inactive: Potency [2] | Potency [3] | Potency [4] | Potency [5] | Potency [6] | Potency [7] | Potency [8] | Potency [9] | Potency [10] | Potency [11] | Potency [13] | Potency [12]

OC(C#CCN1CCCC1)(c1ccccc1)c1ccccc1
active: Potency [8] 16.9 µM
inactive: Potency [1] | Potency [2] | Potency [3] | Potency [4] | Potency [5] | Potency [6] | Potency [7] | Potency [9] | Potency [10] | Potency [11] | Potency [13] | Potency [12]

C/C(=C(\CCOP(=O)(O)O)SC(=O)c1ccccc1)N(C=O)Cc1cnc(C)nc1N
inactive: activity change, negative = cytotoxicity [1] -3.71% [at 5.95 µM] | viability change, negative = cytotoxic [2] 2.62% [at 6.95 µM] | activity, negative = cytotoxic [3] 2.97% [at 6.95 µM] | activation [4] -0.946% [at 6.95 µM] | activity change, negative = cytotoxicity [5] 8.35% [at 6.95 µM] | activity, negative = cytotoxicity [6] -0.156% [at 8.39 µM] | viability change, negative = cytotoxic [7] -3.18% [at 6.97 µM] | activation [8] -6.29% [at 6.97 µM] | activation [9] 7.58% [at 6.98 µM] | activity change, negative = cytotoxicity [10] -1.63% [at 6.97 µM] | activity change, negative = cytotoxicity [11] 2.57% [at 8.39 µM] | activity, negative = inhibition [13] 10.1% [at 8.39 µM] | activation [12] 0.351% [at 8.36 µM]

CCN(CC)CCNC(=O)c1cc(Br)c(N)cc1OC
inactive: Potency [1] | Potency [2] | Potency [3] | Potency [4] | Potency [5] | Potency [6] | Potency [7] | Potency [8] | Potency [9] | Potency [10] | Potency [11]

CNC(=O)CN(CCN(CCN(CC(=O)[O-])CC(=O)NC)CC(=O)[O-])CC(=O)[O-].O.[Gd+3]
inactive: Potency [1] | Potency [2] | Potency [3] | Potency [4] | Potency [5] | Potency [6] | Potency [7] | Potency [8] | Potency [9] | Potency [10] | Potency [11] | Potency [12]

CC(=O)NO
inactive: Potency [1] | Potency [2] | Potency [3] | Potency [4] | Potency [5] | Potency [6] | Potency [7] | Potency [8] | Potency [9] | Potency [10] | Potency [11] | Potency [12]

COC(C)(C)CCO
inactive: Potency [1] | Potency [2] | Potency [3] | Potency [4] | Potency [5] | Potency [6] | Potency [7] | Potency [8] | Potency [9] | Potency [10] | Potency [11] | Potency [13] | Potency [12]

CCOC(=O)c1cccnc1
inactive: Potency [1] | Potency [2] | Potency [3] | Potency [4] | Potency [5] | Potency [6] | Potency [7] | Potency [8] | Potency [9] | Potency [10] | Potency [11]

CCNc1cc(O)ccc1C
inactive: Potency [1] | Potency [2] | Potency [3] | Potency [4] | Potency [5] | Potency [6] | Potency [7] | Potency [8] | Potency [9] | Potency [10] | Potency [11] | Potency [13] | Potency [12]

CC(C)O.CC(C)O.CCOC(=O)/C=C(\C)O.CCOC(=O)/C=C(\C)O.[Ti]
inactive: Potency [1] | Potency [2] | Potency [3] | Potency [4] | Potency [5] | Potency [6] | Potency [7] | Potency [8] | Potency [9] | Potency [10] | Potency [11] | Potency [13] | Potency [12]

O=[N+]([O-])c1ccc2[nH]ncc2c1
inactive: Potency [1] | Potency [2] | Potency [3] | Potency [4] | Potency [5] | Potency [6] | Potency [7] | Potency [8] | Potency [9] | Potency [10] | Potency [11] | Potency [13] | Potency [12]

CCOC(=O)COC(=O)c1cc(Oc2ccc(C(F)(F)F)cc2Cl)ccc1[N+](=O)[O-]
active: Potency [9] 24.5 µM
inactive: Potency [1] | Potency [2] | Potency [3] | Potency [4] | Potency [5] | Potency [6] | Potency [7] | Potency [8] | Potency [10] | Potency [11] | Potency [12]

CCn1cc(C(=O)O)c(=O)c2cnc(N3CCNCC3)nc21
inactive: Potency [1] | Potency [2] | Potency [3] | Potency [4] | Potency [5] | Potency [6] | Potency [7] | Potency [8] | Potency [9] | Potency [10] | Potency [11] | Potency [13]

O=C(O)c1ccco1
inactive: Potency [1] | Potency [3] | Potency [4] | Potency [5] | Potency [6] | Potency [7] | Potency [8] | Potency [9] | Potency [10] | Potency [11]

Brc1c2ccccc2cc2ccccc12
active: Potency [4] 49.5 µM | Potency [10] 35 µM
inactive: Potency [1] | Potency [2] | Potency [3] | Potency [5] | Potency [6] | Potency [7] | Potency [8] | Potency [9] | Potency [11] | Potency [12]

CC(C)(C)Cl
inactive: Potency [1] | Potency [2] | Potency [3] | Potency [4] | Potency [5] | Potency [6] | Potency [7] | Potency [8] | Potency [9] | Potency [10] | Potency [11] | Potency [13] | Potency [12]
